# Inconclusive results are not listed. Activity calls are given as the source filed them. Rule for the calls: active = hit-call score of the fitted dose curve at least 0.9, where 1 is the maximum; inconclusive = response in the unintended direction; inactive = score below 0.9.
# Tests used:
# [1] = target: rabbit Imidazoline 2 Central (I2C), CKB (gene 100009085) (UniProt P00567); assay: NVS_ENZ_rabI2C: NovaScreen (NVS) Enzymatic Assay for rabbit Imidazoline 2 Central (I2C) (AID 2283228)
# How it was run: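 Rabbit brain membranes, cell-free; readout by filter-based scintillation counting 1.5 hours after dosing, loss of signal vs DMSO. Initial duplicate test at 25 uM, then concentration-response with 50 uM top concentration.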
# [2] = target: sheep Cyclooxygenase-2 (Cox2), PTGS2 (gene 443460) (UniProt P79208); assay: NVS_ENZ_oCOX2: NovaScreen (NVS) Enzymatic Assay for sheep Cyclooxygenase-2 (Cox2) (AID 2283231)
# How it was run: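 Compounds were first run at 25 uM in duplicate against tissue-extracted ovine COX-2; those passing a preset inhibition threshold went to singleton concentration-response testing with a 50 uM maximum. Read-out: absorbance at 0.66 hour.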
# [3] = target: sheep Cyclooxygenase-1 (Cox1), PTGS1 (gene 443551) (UniProt P05979); assay: NVS_ENZ_oCOX1: NovaScreen (NVS) Enzymatic Assay for sheep Cyclooxygenase-1 (Cox1) (AID 2283239);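 note: actives reduce cyclooxygenase activity so potencies are for inhibitors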
# How it was run: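 Native ovine seminal vesicle protein serves as enzyme source in this biochemical assay. Colorimetric signal is recorded 0.66 h after chemical addition, and decreases versus the DMSO control define activity.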
# [4] = target: bovine Dopamine Receptor (DR), Non-selective Binding, DRD1 (gene 281125) (UniProt Q95136); assay: NVS_GPCR_bDR_NonSelective: NovaScreen (NVS) G Protein-Coupled Receptor Assay for bovine Dopamine Receptor (DR), Non-selective Binding (AID 2283241)
# How it was run: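 Bovine striatal membranes; radioligand displacement read by filtration and scintillation counting 1 h after dosing, loss of signal vs DMSO. Screened in duplicate at 25 uM, then concentration-response for hits.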
# [5] = target: human Tropomyosin Receptor Kinase A (TRKA), NTRK1 (gene 4914) (UniProt P04629); assay: NVS_ENZ_hTrkA: NovaScreen (NVS) Enzymatic Assay for human Tropomyosin Receptor Kinase A (TRKA) (AID 2283224)
# How it was run: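 Recombinant human TrkA activity read after 1 h by fluorescence with electrophoretic mobility shift separating substrate and product. Primary screen in duplicate at 25 uM; actives were rerun in concentration-response up to 50 uM. Loss of signal versus DMSO.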
# [6] = target: human Vascular Endothelial Growth Factor Receptor 3 (VEGFR3), FLT4 (gene 2324) (UniProt P35916); assay: NVS_ENZ_hVEGFR3: NovaScreen (NVS) Enzymatic Assay for human Vascular Endothelial Growth Factor Receptor 3 (VEGFR3) (AID 2283229)
# How it was run: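 Cell-free recombinant VEGFR3 kinase reaction with fluorescent substrate, read 1 h after dosing by electrophoretic mobility shift separation of substrate and product. Single-concentration duplicate screen at 25 uM, then concentration-response up to 50 uM; loss of activity versus DMSO.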
# [7] = target: human Vascular Endothelial Growth Factor Receptor 1 (VEGFR1), FLT1 (gene 2321) (UniProt P17948); assay: NVS_ENZ_hVEGFR1: NovaScreen (NVS) Enzymatic Assay for human Vascular Endothelial Growth Factor Receptor 1 (VEGFR1) (AID 2283226)
# How it was run: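 Cell-free assay of recombinant human VEGFR1 kinase with substrate, measured 1 h after dosing; fluorescence with electrophoretic mobility-shift separation of substrate and product, referenced to DMSO; primary screen at 25 uM in duplicate, actives then run in concentration series.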
# [8] = target: rat Constitutive Nitric Oxide Synthase (CNOS), Nos1 (gene 24598) (UniProt P29476); assay: NVS_ENZ_rCNOS: NovaScreen (NVS) Enzymatic Assay for rat Constitutive Nitric Oxide Synthase (CNOS) (AID 2283236)
# How it was run: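 Enzyme activity in rat brain membrane preparation, read 1 h after dosing by filter-based radiometric scintillation counting. Primary screen in duplicate at 25 uM; actives (e.g., ≥30% inhibition) then run in concentration-response up to 50 uM.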
# [9] = target: rat Catechol-O-Methyl Transferase (COMT), Comt (gene 24267) (UniProt P22734); assay: NVS_ENZ_rCOMT: NovaScreen (NVS) Enzymatic Assay for rat Catechol-O-Methyl Transferase (COMT) (AID 2283235)
# How it was run: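 Cell-free enzyme activity with protein extracted from rat dorsal striatum, measured by HPLC with absorbance detection. Compounds screened at 25 uM in duplicate; actives then run in concentration-response up to 50 uM, loss of signal versus DMSO.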
# Chain of sheep Cyclooxygenase-1 (Cox1), PTGS1 (gene 443551) (P05979 whole entry, looked up): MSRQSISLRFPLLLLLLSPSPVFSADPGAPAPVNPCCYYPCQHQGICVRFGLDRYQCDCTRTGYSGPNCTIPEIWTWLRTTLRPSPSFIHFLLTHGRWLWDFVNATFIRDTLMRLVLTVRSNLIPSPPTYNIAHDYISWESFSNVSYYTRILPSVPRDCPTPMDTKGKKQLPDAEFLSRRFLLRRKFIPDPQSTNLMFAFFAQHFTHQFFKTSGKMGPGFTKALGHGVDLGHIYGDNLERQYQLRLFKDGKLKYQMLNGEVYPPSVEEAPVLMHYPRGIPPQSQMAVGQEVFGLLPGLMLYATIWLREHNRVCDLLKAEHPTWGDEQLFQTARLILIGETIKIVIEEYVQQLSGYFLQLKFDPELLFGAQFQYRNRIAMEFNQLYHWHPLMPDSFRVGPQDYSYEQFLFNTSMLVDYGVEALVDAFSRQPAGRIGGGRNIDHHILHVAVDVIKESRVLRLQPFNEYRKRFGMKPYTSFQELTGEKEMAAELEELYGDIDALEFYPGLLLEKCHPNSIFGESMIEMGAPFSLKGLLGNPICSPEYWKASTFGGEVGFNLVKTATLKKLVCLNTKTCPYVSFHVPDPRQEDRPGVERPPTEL
# Chain of rat Constitutive Nitric Oxide Synthase (CNOS), Nos1 (gene 24598) (P29476 whole entry, looked up): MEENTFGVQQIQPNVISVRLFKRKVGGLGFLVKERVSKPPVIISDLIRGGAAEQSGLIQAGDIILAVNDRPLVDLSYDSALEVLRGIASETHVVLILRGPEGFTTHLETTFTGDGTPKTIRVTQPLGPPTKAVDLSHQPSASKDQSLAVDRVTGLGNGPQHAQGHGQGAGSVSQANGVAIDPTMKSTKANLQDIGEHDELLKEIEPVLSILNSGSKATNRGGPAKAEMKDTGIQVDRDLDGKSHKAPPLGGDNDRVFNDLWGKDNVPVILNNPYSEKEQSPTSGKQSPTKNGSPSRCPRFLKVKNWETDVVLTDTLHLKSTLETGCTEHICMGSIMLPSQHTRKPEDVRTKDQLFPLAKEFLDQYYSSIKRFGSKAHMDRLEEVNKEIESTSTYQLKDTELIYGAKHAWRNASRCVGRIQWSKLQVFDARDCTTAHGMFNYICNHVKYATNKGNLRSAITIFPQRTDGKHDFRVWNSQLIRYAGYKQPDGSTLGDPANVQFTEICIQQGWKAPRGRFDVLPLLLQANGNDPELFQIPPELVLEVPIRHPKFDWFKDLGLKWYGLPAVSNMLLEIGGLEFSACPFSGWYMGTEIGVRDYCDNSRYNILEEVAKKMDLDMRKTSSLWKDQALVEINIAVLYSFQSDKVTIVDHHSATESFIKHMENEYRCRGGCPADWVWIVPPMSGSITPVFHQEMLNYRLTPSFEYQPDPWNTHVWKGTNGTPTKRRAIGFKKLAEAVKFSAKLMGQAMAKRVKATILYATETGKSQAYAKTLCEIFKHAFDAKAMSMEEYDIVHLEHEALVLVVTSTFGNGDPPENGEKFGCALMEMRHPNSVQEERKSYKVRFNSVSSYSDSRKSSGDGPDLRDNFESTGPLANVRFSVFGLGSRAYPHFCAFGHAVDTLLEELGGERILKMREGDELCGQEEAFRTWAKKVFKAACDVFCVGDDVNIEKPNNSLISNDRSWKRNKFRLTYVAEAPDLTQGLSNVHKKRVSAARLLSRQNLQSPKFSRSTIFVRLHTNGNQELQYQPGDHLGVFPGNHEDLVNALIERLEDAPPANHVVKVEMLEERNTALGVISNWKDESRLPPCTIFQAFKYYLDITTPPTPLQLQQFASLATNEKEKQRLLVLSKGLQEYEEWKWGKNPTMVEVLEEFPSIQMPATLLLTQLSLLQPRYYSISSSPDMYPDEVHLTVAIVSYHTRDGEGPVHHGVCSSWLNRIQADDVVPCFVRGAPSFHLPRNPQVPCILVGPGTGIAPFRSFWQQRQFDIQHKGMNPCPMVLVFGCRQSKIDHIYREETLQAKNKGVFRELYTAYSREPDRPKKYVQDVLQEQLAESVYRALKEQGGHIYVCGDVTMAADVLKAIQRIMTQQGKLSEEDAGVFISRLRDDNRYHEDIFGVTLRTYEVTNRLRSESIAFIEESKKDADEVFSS
# Chain of rabbit Imidazoline 2 Central (I2C), CKB (gene 100009085) (P00567 whole entry, looked up): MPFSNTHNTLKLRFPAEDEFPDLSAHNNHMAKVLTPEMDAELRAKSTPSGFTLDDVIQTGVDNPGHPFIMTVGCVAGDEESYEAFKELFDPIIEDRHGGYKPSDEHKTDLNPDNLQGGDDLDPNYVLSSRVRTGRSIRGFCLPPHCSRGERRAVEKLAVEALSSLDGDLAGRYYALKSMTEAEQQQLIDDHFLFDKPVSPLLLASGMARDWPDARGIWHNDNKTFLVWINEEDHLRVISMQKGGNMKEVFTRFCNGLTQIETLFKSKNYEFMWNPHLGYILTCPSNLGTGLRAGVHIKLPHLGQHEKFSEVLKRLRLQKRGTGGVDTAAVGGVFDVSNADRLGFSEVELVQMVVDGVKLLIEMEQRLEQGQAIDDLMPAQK
# Chain of human Vascular Endothelial Growth Factor Receptor 1 (VEGFR1), FLT1 (gene 2321) (P17948 whole entry, looked up): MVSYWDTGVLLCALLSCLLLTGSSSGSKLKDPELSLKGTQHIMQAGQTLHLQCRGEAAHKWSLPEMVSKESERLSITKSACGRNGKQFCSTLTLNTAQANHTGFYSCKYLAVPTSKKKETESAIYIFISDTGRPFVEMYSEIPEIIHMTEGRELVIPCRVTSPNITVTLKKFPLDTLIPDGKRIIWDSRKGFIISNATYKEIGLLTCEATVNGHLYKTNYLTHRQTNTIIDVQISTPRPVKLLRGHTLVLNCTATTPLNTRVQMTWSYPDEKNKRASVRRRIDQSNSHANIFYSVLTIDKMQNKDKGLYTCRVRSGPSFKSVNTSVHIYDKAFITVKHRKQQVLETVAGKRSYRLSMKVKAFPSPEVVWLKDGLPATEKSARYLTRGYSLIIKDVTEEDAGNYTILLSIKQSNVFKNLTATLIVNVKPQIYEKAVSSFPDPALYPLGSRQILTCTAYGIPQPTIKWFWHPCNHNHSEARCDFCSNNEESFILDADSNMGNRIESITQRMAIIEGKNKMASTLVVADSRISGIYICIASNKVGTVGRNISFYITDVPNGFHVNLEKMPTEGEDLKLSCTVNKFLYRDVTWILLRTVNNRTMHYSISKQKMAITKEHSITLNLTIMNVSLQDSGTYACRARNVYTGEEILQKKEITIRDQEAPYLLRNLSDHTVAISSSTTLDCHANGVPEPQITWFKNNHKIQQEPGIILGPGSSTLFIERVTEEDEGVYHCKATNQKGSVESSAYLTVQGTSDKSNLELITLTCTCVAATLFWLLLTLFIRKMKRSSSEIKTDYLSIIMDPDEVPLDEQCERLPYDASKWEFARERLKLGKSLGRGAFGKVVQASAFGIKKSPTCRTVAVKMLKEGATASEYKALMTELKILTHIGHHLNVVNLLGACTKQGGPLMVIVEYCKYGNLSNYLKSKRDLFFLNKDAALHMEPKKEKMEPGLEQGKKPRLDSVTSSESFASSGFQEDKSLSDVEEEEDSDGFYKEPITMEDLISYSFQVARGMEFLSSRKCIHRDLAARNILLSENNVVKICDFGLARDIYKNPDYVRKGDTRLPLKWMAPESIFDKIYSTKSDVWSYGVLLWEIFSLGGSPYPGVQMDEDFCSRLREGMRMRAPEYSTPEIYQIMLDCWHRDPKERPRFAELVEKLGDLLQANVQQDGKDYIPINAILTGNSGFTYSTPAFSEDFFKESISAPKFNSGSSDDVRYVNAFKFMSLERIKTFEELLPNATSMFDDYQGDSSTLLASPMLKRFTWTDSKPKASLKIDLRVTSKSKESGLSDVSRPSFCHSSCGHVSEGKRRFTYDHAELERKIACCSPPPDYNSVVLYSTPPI
# Chain of bovine Dopamine Receptor (DR), Non-selective Binding, DRD1 (gene 281125) (Q95136 whole entry, looked up): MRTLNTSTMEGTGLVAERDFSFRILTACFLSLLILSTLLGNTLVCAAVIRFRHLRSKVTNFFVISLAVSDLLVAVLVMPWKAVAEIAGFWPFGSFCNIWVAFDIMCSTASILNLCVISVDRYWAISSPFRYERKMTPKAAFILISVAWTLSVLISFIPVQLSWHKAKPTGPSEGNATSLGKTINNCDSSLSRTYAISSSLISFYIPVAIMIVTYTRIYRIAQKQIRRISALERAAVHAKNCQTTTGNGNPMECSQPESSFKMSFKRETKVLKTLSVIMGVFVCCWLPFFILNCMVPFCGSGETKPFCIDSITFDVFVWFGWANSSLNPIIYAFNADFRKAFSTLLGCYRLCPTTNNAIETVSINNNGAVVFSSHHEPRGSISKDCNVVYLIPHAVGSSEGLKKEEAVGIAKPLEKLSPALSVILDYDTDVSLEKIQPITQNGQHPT
# Chain of sheep Cyclooxygenase-2 (Cox2), PTGS2 (gene 443460) (P79208 whole entry, looked up): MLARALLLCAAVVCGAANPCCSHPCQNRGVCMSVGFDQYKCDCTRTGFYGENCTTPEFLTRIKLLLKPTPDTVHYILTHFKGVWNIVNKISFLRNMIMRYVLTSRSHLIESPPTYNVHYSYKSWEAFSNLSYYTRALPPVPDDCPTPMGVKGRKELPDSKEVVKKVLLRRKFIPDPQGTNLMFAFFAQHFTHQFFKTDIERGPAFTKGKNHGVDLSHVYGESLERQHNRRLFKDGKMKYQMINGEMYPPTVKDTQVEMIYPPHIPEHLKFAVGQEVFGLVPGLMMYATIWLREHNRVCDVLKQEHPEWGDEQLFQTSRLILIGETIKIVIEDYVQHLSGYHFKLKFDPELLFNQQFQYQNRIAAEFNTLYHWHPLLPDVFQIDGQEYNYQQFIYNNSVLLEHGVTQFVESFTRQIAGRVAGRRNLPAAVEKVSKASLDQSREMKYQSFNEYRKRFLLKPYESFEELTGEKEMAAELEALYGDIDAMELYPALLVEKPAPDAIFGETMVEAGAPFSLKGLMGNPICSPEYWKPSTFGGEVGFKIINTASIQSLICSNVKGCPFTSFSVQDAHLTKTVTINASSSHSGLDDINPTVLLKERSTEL
# Chain of rat Catechol-O-Methyl Transferase (COMT), Comt (gene 24267) (P22734 whole entry, looked up): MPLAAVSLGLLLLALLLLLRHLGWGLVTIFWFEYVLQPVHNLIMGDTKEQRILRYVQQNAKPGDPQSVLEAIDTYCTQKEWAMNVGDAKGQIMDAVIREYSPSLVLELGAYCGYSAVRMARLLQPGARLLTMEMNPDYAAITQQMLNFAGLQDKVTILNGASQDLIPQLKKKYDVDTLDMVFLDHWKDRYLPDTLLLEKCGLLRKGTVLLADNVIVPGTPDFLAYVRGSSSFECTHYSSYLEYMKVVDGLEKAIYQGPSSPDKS
smiles,measurement,setting,value
CCOC(=O)c1ccc(C2CCC(NC[C@H](O)COc3ccc(O)c(NS(C)(=O)=O)c3)CC2)cc1 (stereo not given in full),AC50,[1],23.4 µM (active)
same,AC50,[2],8.48 µM (active)
same,AC50,[3],15.2 µM (active)
same,AC50,[4],1.24 µM (active)
O=C(O)c1cccc(Oc2ccccc2)c1,outcome,[5],inactive
same,outcome,[6],inactive
CN(C)c1ccc(N=NS(=O)(=O)O)cc1,outcome,[7],inactive
same,AC50,[1],23.8 µM (active)
same,outcome,[6],inactive
same,outcome,[8],inactive
CC[C@H](C)C(=O)O[C@H]1C[C@@H](C)C=C2C=C[C@H](C)[C@H](CC[C@@H]3C[C@@H](O)CC(=O)O3)[C@H]21,outcome,[7],inactive
same,outcome,[6],inactive
same,AC50,[2],8.83 µM (active)
same,AC50,[3],34.3 µM (active)
CCOc1cccc(-n2cc(C(=O)N3CCN(c4cc(C(=O)O)c5ccccc5c4)CC3)nc2-c2ccc(C)cc2)c1,AC50,[2],6.87 µM (active)
CC(O)CN(CCN(CC(C)O)CC(C)O)CC(C)O (stereo not given),outcome,[6],inactive
COc1cccc(-c2ccc(/C=C\CN3CCCCCC3)cc2Cl)c1,AC50,[1],22.6 µM (active)
same,AC50,[8],29.9 µM (active)
same,AC50,[4],36.4 µM (active)
CC[C@H]1CC[C@H](NCc2cc3c(cc2OC)[C@H]2C[C@H]2C(=O)N3C)[C@H](c2ccccc2)N1,AC50,[1],10.4 µM (active)
Fc1ccccc1[C@@H](F)COC1CCC(Nc2ncnc3[nH]ncc23)CC1 (stereo not given in full),outcome,[1],inactive
Nc1ccc(Nc2ccccc2)cc1,AC50,[1],4.76 µM (active)
CC(=O)OCCC(C)C,outcome,[5],inactive
COc1ccc(-n2nc(C(F)F)cc2-c2ccc(S(C)=O)cc2)cc1 (stereo not given),AC50,[2],0.478 µM (active)
COC(=O)c1c(Cl)c(Cl)c(C(=O)OC)c(Cl)c1Cl,outcome,[6],inactive
Cc1[nH]cnc1C[C@H]1CCc2c(C)c3ccccc3n2C1=O,outcome,[1],inactive
same,AC50,[4],8.58 µM (active)
O=C(O)c1cc(N=Nc2ccc(S(=O)(=O)Nc3ccccn3)cc2)ccc1O,outcome,[7],inactive
same,outcome,[6],inactive
O=c1[nH]c2ccc(S(=O)CCN3CCC(Cc4ccc(F)cc4)CC3)cc2o1 (stereo not given),AC50,[1],6.76 µM (active)
same,outcome,[8],inactive
same,AC50,[4],6.78 µM (active)
Cn1c(=O)cc(Oc2ccc(F)cc2F)c2cnc(NCC(C)(C)O)nc21,AC50,[7],29.9 µM (active)
CC(C)c1cccc(C(C)C)c1N1C(=O)c2ccc(O)cc2C1=O,outcome,[7],inactive
same,outcome,[6],inactive
same,AC50,[2],4.32 µM (active)
same,AC50,[3],2.48 µM (active)
CC(=O)c1ccc2c(c1)[C@H](NC(=O)c1ccc(F)cc1)[C@@H](O)C(C)(C)O2,AC50,[2],11.3 µM (active)
CCN(C(=O)c1cc(C)cc(OC[C@H](C)Nc2ccncc2)c1)C(C)C,outcome,[1],inactive
Cc1ccc(N)cc1O,outcome,[7],inactive
same,outcome,[6],inactive
CC(C)CCO,outcome,[9],inactive
O=C(OC[C@H]1O[C@@H](OC(=O)c2cc(O)c(O)c(OC(=O)c3cc(O)c(O)c(O)c3)c2)[C@H](OC(=O)c2cc(O)c(O)c(OC(=O)c3cc(O)c(O)c(O)c3)c2)[C@@H](OC(=O)c2cc(O)c(O)c(OC(=O)c3cc(O)c(O)c(O)c3)c2)[C@@H]1OC(=O)c1cc(O)c(O)c(OC(=O)c2cc(O)c(O)c(O)c2)c1)c1cc(O)c(O)c(OC(=O)c2cc(O)c(O)c(O)c2)c1,AC50,[9],0.371 µM (active)
CCn1nc(Cc2ccccc2)cc1C1CCN(C[C@H]2C[C@H](N(C)[C@@H](C(=O)O)C(C)C)C[C@@H]2c2cccc(F)c2)CC1,AC50,[4],18.6 µM (active)
CCCN(C1CCN(C(=O)C2CCNCC2)CC1)[C@@H]1CCc2ccc(OC)cc2C1,AC50,[4],8.91 µM (active)
